Each structure is given as a SMILES string. Among all 330,000 compounds or so, about 5,800 (1.8%) were called active. The sample holds actives, similar compounds and a random draw of the others, so the mix is not that of the screen. A number with no mark means an inactive call.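 The calls were made as follows: active = inhibition above about 50% at the single tested dose (limit read from the data); inactive = the rest.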

Broadly, the inhibition is the relative decrease from the control value, in per cent.

Chain of Sentrin-specific protease 6 (Homo sapiens) (Q9GZR1 628-1112 limits assumed): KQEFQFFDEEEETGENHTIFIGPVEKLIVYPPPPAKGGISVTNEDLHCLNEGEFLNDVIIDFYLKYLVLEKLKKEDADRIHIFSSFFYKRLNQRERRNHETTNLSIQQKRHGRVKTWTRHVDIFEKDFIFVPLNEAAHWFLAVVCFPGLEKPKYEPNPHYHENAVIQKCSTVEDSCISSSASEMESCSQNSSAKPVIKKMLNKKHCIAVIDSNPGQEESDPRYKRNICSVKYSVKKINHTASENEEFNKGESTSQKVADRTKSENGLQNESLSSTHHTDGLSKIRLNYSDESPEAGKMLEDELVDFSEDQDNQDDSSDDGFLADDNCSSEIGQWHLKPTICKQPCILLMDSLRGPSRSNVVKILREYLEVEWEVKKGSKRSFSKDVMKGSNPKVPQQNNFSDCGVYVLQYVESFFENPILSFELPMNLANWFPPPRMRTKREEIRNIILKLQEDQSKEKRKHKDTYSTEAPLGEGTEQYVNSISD

The assay has as its target Sentrin-specific protease 6 (Homo sapiens) (UniProt Q9GZR1). Briefly: inhibition of human SENP6 catalytic domain – biochemical, luminescence, uHTS, primary screen (AID 2599).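 Also: plate controls were DMSO wells with enzyme for no effect and DMSO wells lacking enzyme for full effect.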 To be noted: Recombinant SENP6 catalytic domain, aminoluciferin luminescence; at 10 µM; hits give high values.
Take `CNCC(O)c1ccc(O)c(O)c1` (stereo not drawn): the inhibition was -10.1%.

For `COc1ccc(C(=O)NCC(=O)N/N=C/c2ccc([N+](=O)[O-])s2)cc1OC`, the inhibition is 48.9%.

`Cc1cccc(/C(N)=N/OC(=O)c2ccccc2Cl)c1`: the inhibition was 86.2% (active).

`CS(=O)(=O)c1ccc2nc(NC(=O)c3ccc(Cl)nc3)sc2c1`: the inhibition was 0.381%.

As to `CCCc1ccc(OCCNC(=O)c2ccco2)cc1`, the inhibition was 14.5%.

With `CS(=O)(=O)Nc1ccccc1N=C(c1ccccc1)c1ccccc1`, the inhibition is -6.12%.

Take `Fc1ccc(COc2ccc(-c3nnco3)cc2)cc1`: the inhibition was 61.6% (active).

For `Cc1cccc(NC(=O)c2cc(N3C(=O)CCC3=O)ccc2Cl)n1`, the inhibition is -4.72%.

Regarding `CCn1c(SCC(=O)NNC(=O)c2ccc(OC)cc2)nnc1C(C)C`, the inhibition is -13.3%.

On to `Nc1[nH][nH]c(=O)c1N=Nc1ccc2c(c1)OCO2`, for which the inhibition was 51.5% (active).

In the case of `Cc1ccc(C(=O)COc2cccc(NC(=O)c3ccco3)c2)cc1`, the inhibition is -16.4%.

For `Cc1ccnc(NC(=O)CNC(=O)c2ccccc2)c1`, the inhibition is 6.25%.

As for `Cc1ccc(S(=O)(=O)N2CCN(C(=O)CN3C(=O)NC(C)(c4ccc(Cl)cc4)C3=O)CC2)c(C)c1` (stereo not drawn), the inhibition was -2.29%.

In the case of `COc1ccccc1NC(=O)C(C)OC(=O)c1ccc(-n2cnnn2)cc1` (stereo not drawn), the inhibition is -16.5%.

Turning to `O=C(c1ccco1)N1CCN(C(=O)c2cc(-c3ccccc3F)no2)CC1`, the inhibition is 4.97%.

On to `COc1ccc(N(CC(=O)NCc2ccc(F)cc2)C(=O)CCC(=O)Nc2nccs2)cc1`, for which the inhibition is -20.2%.

As for `CCSC1=NCCN1S(=O)(=O)c1ccc(F)cc1`, the inhibition was -6.19%.

Consider `COC(=O)C1=C(C(=O)OC)[C@@H]2N(C)c3ccccc3[C@@]23C[C@@H](C(=O)OC)N(C(C)=O)C3=N1`, for which the inhibition is 3.79%.

In the case of `O=C(O)c1ccccc1C(=O)Nc1nc(-c2ccccc2)cs1`, the inhibition was -12.1%.

Consider `Cc1ccc(-n2[nH]c(C)c(/C=N/NC(=O)c3cccc([N+](=O)[O-])c3)c2=O)cc1C`, for which the inhibition was 27.4%.

Take `C=CCNC(=S)NNc1ncnc2sc3c(c12)CC(C)(C)OC3`: the inhibition is -6.15%.

For `N#Cc1c(N2CCCCC2)nc(N)c2c(N)nc(SCC(=O)O)cc12`, the inhibition is 74.6% (active).

In the case of `COC(=O)c1ccc(NCC(=O)c2ccccc2)cc1`, the inhibition is 95.5% (active).

Turning to `CCCOc1ccc(NC(=O)CC2C(=O)N(C)C(=S)N2Cc2ccc3c(c2)OCO3)cc1` (stereo not drawn), the inhibition is -5.66%.

As to `COCCCNC(=O)Cn1c(=O)n(Cc2ccccc2Cl)c(=O)c2cc(OC)c(OC)cc21`, the inhibition was -8.65%.

For the compound `COc1ccc(C(=O)Nc2ccccc2C(=O)N/N=C/c2ccccc2OC)cc1`, the inhibition was 66.7% (active).

Consider `O=C(/C=C/c1ccc2c(c1)OCO2)NCc1ccc(F)cc1`, for which the inhibition was 1.24%.

Consider `O=C(/C=C/c1cnc2ccccc2n1)NC1CCCCCC1`, for which the inhibition was -2.57%.

These data come from PubChem BioAssay AID2599 (Sanford-Burnham Center for Chemical Genomics, 2010).
